Results on 34 compounds are retold here after PubChem BioAssay.

Values joined by “and” are separate entries in the source; they are usually repeats but may differ in a detail not shown here. Equal entries are not always repeated. Inconclusive results are not listed. Unmarked numbers belong to inactive results.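 The calls were made as follows, unless noted: active = GFP response, as percent of the DMSO control, above the screen-wide mean plus 3 SD, about 139; inconclusive = no response measured because the compound's own fluorescence interfered; inactive = the rest.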 Peptide text beside a SMILES is read from it.

A short description of assay [1]: modulators of MEP2-GFP levels in yeast, primary screen, S. cerevisiae, multiplex flow cytometry (AID 1867).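 Also: median GFP channel fluorescence of barcode-gated MEP2-GFP cells measured by flow cytometry.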 To be noted: S. cerevisiae MEP2-GFP strain, 3 h, at 10 µM, active compounds read high. In general terms: Flow cytometry measures light scatter and fluorescence of single cells or particles in a stream.
Assay [2] in a line: modulators of AGP1-GFP expression in yeast TOR pathway, primary screen, cell-based, multiplex flow cytometry, S. cerevisiae (AID 1887;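 active = GFP signal above the screen-wide mean plus 3 SD, that is over about 124.5% of the solvent control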;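 also: AGP1-GFP fusion strain of S. cerevisiae within a five-strain barcoded multiplex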). To be noted: 3 h, at 10 µM, active compounds read high.

As for `COC1=CC(=O)OC(/C=C/c2ccccc2)C1` (stereo not drawn), in assay [1], the GFP response vs DMSO is 105%. The GFP response, % of DMSO in assay [2] is 103%.

In the case of `c1ccc(Cn2ccnc2)cc1`, the GFP response vs DMSO in assay [1] was 97.9%. Further, the GFP response, % of DMSO in assay [2] is 98.2%.

With `CN[C@H](C)[C@H](O)c1ccccc1`, in assay [1], the GFP response vs DMSO is 131%. Further, in assay [2], the GFP response, % of DMSO is 101%.

For the compound `O=C1CC[C@@]2(O)[C@H]3Cc4ccc(O)c5c4[C@@]2(CCN3CC2CC2)[C@H]1O5`, the GFP response vs DMSO in assay [1] was 126%. Further, the GFP response, % of DMSO in assay [2] is 96.1%.

Turning to `C[N+]1(C)CCN(c2ccccc2)CC1`, the GFP response vs DMSO in assay [1] was 94.8%. In assay [2], the GFP response, % of DMSO was 96.6%.

With `CN(C)[C@@H]1C(=O)C(C(N)=O)=C(O)[C@@]2(O)C(=O)C3=C(O)c4c(O)cccc4[C@@](C)(O)[C@H]3[C@H](O)[C@@H]12`, the GFP response vs DMSO in assay [1] is 98.9%. In addition, the GFP response, % of DMSO in assay [2] was 103%.

Take `C[C@H]1CCC/C=C/C2C[C@H](O)CC2[C@H](O)/C=C/C(=O)O1` (stereo partly drawn): the GFP response vs DMSO in assay [1] is 111%. Further, the GFP response, % of DMSO in assay [2] is 102%.

For the compound `Cc1ccc(/C=C2/C(=O)NC(=O)N(C)C2=O)cc1`, the GFP response vs DMSO in assay [1] is 96.9%. The GFP response, % of DMSO in assay [2] was 93.6%.

With `Cc1cc(Cl)ccc1OC(C)C(=O)O` (stereo not drawn), the GFP response vs DMSO in assay [1] is 108%. The GFP response, % of DMSO in assay [2] was 87.3%.

For the compound `CC(C)[C@H]1C(=O)N2CCC[C@H]2[C@]2(O)O[C@](NC(=O)[C@@H]3C=C4c5cccc6[nH]cc(c56)C[C@H]4N(C)C3)(C(C)C)C(=O)N12`, in assay [1], the GFP response vs DMSO is 108%. For the same compound, the GFP response, % of DMSO in assay [2] was 118%.

In the case of `COc1ccc(OC)c(C(O)C(C)N)c1` (stereo not drawn), the GFP response vs DMSO in assay [1] is 94.1%. Besides, in assay [2], the GFP response, % of DMSO was 98.3%.

With `CCNC(=S)N(C)CCc1cc2c(c(OC)c1C=C1C(=O)N(C)C(=O)N(C)C1=O)OCO2`, the GFP response vs DMSO in assay [1] was 95.9%. In addition, the GFP response, % of DMSO in assay [2] was 96.1%.

As to `CN1C(=O)CN=C(c2ccc(Cl)cc2)c2cc(Cl)ccc21`, in assay [1], the GFP response vs DMSO was 100%. The GFP response, % of DMSO in assay [2] was 92.2%.

In the case of `COc1ccccc1CN1CCCCC1c1cccnc1` (stereo not drawn), the GFP response vs DMSO in assay [1] is 99.3%. Further, in assay [2], the GFP response, % of DMSO was 107%.

In the case of `O=c1[nH]c2ccccc2n1CCCN1CCC(n2c(=O)[nH]c3cc(Cl)ccc32)CC1`, the GFP response vs DMSO in assay [1] is 109%. The GFP response, % of DMSO in assay [2] is 101%.

With `NCC1(c2ccc3c(c2)OCCO3)CCCC1`, the GFP response vs DMSO in assay [1] was 101%. Besides, the GFP response, % of DMSO in assay [2] was 91.3%.

Regarding `CC(Cc1ccccc1)NCC(=O)Nc1cc(N(C)C)nc2ccccc12` (stereo not drawn), the GFP response vs DMSO in assay [1] is 107%. Further, the GFP response, % of DMSO in assay [2] is 103%.

`O=C(O)CCCc1ccc(N(CCCl)CCCl)cc1`: in assay [1], the GFP response vs DMSO was 103%. The GFP response, % of DMSO in assay [2] is 97.6%.

With `C[N+]1(C)[C@@H]2CC(OC(=O)[C@H](CO)c3ccccc3)C[C@H]1[C@@H]1O[C@@H]12` (stereo partly drawn), the GFP response vs DMSO in assay [1] is 104% and 114%. Moreover, in assay [2], the GFP response, % of DMSO was 99.6% and 104%.

In the case of `COc1ccc2c(c1)CC1(CN2C)C(=O)NC(=O)N(CCc2ccccc2)C1=O` (stereo not drawn), the GFP response vs DMSO in assay [1] was 98.3%. In addition, in assay [2], the GFP response, % of DMSO was 97.8%.

`CC(C)C[C@H](NC(=O)[C@@H]1CCCN1C(=O)[C@@H](N)Cc1ccc(O)cc1)C(=O)NCC(N)=O` (H-YPLG-NH2): the GFP response vs DMSO in assay [1] was 101%. In assay [2], the GFP response, % of DMSO was 103%.

Take `CN[C@H]1C[C@H]2O[C@@](C)([C@H]1OC)n1c3ccccc3c3c4c(c5c6ccccc6n2c5c31)C(=O)NC4`: the GFP response vs DMSO in assay [1] is 105%. In assay [2], the GFP response, % of DMSO was 90.8%.

For `COc1ccc(Cc2nccc3cc(OC)c(OC)cc23)cc1OC`, the GFP response vs DMSO in assay [1] was 96.7%. The GFP response, % of DMSO in assay [2] was 99.5%.

Regarding `COc1ccc(C(=O)N2CCCC2=O)cc1`, the GFP response vs DMSO in assay [1] is 107%. The GFP response, % of DMSO in assay [2] is 117%.

For `C[C@@H]1O[C@@H](O[C@H]2C[C@@H](O)[C@]3(CO)[C@H]4[C@H](O)C[C@]5(C)[C@@H](C6=CC(=O)OC6)CC[C@]5(O)[C@@H]4CC[C@]3(O)C2)[C@H](O)[C@H](O)[C@H]1O`, the GFP response vs DMSO in assay [1] was 104%. In assay [2], the GFP response, % of DMSO was 116%.

For `S=C1NCCN1`, in assay [1], the GFP response vs DMSO is 109%. Moreover, the GFP response, % of DMSO in assay [2] is 99.6%.

With `CC[N+]1(C)CCCC(OC(=O)C(O)(c2ccccc2)c2ccccc2)C1` (stereo not drawn), in assay [1], the GFP response vs DMSO was 102%. For the same compound, the GFP response, % of DMSO in assay [2] was 119%.

On to `C[C@H]1CCC[C@H](O)CCCCCc2cc(O)cc(O)c2C(=O)O1`, for which the GFP response vs DMSO in assay [1] was 94.8%. Besides, the GFP response, % of DMSO in assay [2] is 105%.

As to `CC[C@@H](CO)NC(=O)[C@@H]1C=C2c3cccc4c3c(cn4C)C[C@H]2N(C)C1`, in assay [1], the GFP response vs DMSO is 103%. Further, the GFP response, % of DMSO in assay [2] is 94.5%.

As for `CC(=O)[C@H]1CC[C@H]2[C@@H]3CC[C@H]4C[C@H](O)CC[C@]4(C)[C@H]3C(=O)C[C@]12C`, in assay [1], the GFP response vs DMSO is 97.9%. Besides, the GFP response, % of DMSO in assay [2] is 90.4%.

Turning to `O=C(CCCN1CCC2(CC1)C(=O)NCN2c1ccccc1)c1ccc(F)cc1`, the GFP response vs DMSO in assay [1] is 95.7%. The GFP response, % of DMSO in assay [2] is 113%.

In the case of `Cc1ccc2c(c1)C1CN(C)CCC1N2C(=O)Nc1cccc(Cl)c1` (stereo not drawn), the GFP response vs DMSO in assay [1] is 102%. In assay [2], the GFP response, % of DMSO is 102%.

For the compound `Cc1cccc(C)c1NC1=NCCCS1`, the GFP response vs DMSO in assay [1] is 104%. In addition, the GFP response, % of DMSO in assay [2] was 91.8%.

In the case of `CCN(CC)C(=O)N[C@H]1C[C@@H]2c3cccc4[nH]cc(c34)C[C@H]2N(C)C1`, the GFP response vs DMSO in assay [1] is 107%. Also, the GFP response, % of DMSO in assay [2] is 98.6%.
